Records with an inconclusive call do not appear. Values without a mark were called inactive. Calls of active or inactive are those of the source. The call rests on the fitted dose curve; in most records, active means well fitted cell-killing curve with a large enough effect in the repeat runs; inconclusive means weak or mixed curves; inactive means flat fitted curve, though single readings scatter.
Experiment: qHTS assay to identify small molecule antagonists of the TGF-beta/Smad signaling pathway - cell viability counter screen (AID 1346824); further: nearly all actives have a fitted effect of over 50% in size
Details: SBE-bla HEK293T viability, CellTiter-Glo luminescence; series mostly up to 76.8 µM
Excerpt: U.S. Tox21 Program National Center for Advancing Translational Sciences [NCATS] NIH Chemical Genomics Center [NCGC] U.S. Environmental Protection Agency [EPA] National Institutes of Environmental Health Sciences [NIEHS] National Toxicology Program [NTP] U.S. Food and Drug Administration [FDA] Tox21 Assay Overview: Transforming growth factor beta (TGF-beta) superfamily consists of a large number of structurally related dimeric proteins that act as hormones or local mediators in regulating a wide range of biological functions. This superfamily includes TGF-betas themselves, the bone morphogenetic proteins (BMPs) and the activins. These ligands induce oligomerization of serine/threonine receptor kinases and phosphorylate the cytoplasmic signaling molecules of Smad protein family. CellSensor SBE-bla HEK 293T cell line (Life Technologies, Carlsbad, CA), responsive to TGF-beta was used to screen Tox21 10K compound library for identification of agonists/antagonists of the Smad signaling pathway. This cell line contains a beta-lactamase reporter gene under control of the Smad binding element (SBE) stably integrated into HEK 293T cells. Also cytotoxicity of the compounds was tested in parallel by measuring the cell viability using CellTiter-Glo assay system in the same wells.
Tox21 Assay Protocol Summary: SBE-bla HEK 293T cells were dispensed at 4,000/well in 5 uL of assay medium into black wall/clear-bottom 1536-well plates using a Multidrop Combi (ThermoFisher Scientific, Waltham, MA) dispenser. After the assay plates were incubated at 37 C and 5% CO2 for an overnight, 23 nL of compounds dissolved in DMSO, positive controls or DMSO only was transferred to the assay plate by a Pintool station (Kalypsys, San Diego, CA). Compound transfer was followed by the addition of 1 uL of 0.25 ng/mL TGF-beta1 or assay buffer using two separate tips of Flying Reagent Dispenser (FRD, Aurora Discovery, San Diego, CA). The assay plates were incubated at 37 C and 5% CO2 for 5 hr. One uL of LiveBLAzer B/G FRET substrate (Life Technologies) was added using a Flying Reagent Dispenser (FRD, Aurora Discovery, San Diego, CA) and the plates were incubated at room temperature for 2 hr. Fluorescence intensity (405 nm excitation, 460 nm and 530 nm emissions) was measured using an Envision plate reader (PerkinElmer, Shelton, CT). For cytotoxicity read, 4 uL of CellTiter-Glo reagent (Promega Corporation, Madison, WI) was added to each well of the assay plates using FRD. After 30 min incubation at room temperature, the luminescence intensity was measured using ViewLux plate reader (PerkinElmer).
On the % scale 0 is the no-effect control and ±100 the full control effect.

Compound | outcome | viability change, negative = cytotoxic
CCCCCCCCNC | inactive | 
CC1=CC(=C(c2ccc(N)cc2)c2ccc(N)cc2)C=CC1=N |  | 12% [at 6.97 µM]
CCCC(=O)OCCC(C)C | inactive | 
O=c1c2ccccc2oc2ccccc12 | inactive | 
CC(=O)CC/C=C(\C)CC/C=C(\C)CC/C=C(\C)CCC=C(C)C | inactive | 
CCCCCCCCCCCCCCCCCCCl |  | -4.8% [at 6.97 µM]
O=Cc1ccc(Cl)c([N+](=O)[O-])c1 | inactive | 
CCCCCCCCOCCCN | inactive | 
CC1=C(C)C(=O)C(C(CCCCCC(=O)O)c2ccccc2)=C(C)C1=O (stereo not given) | inactive | 
Cc1cc(C)n(CO)n1 | inactive | 
CCOCCn1c(N2CCCN(C)CC2)nc2ccccc21 | inactive | 
O=C(O)c1cc(C(=O)O)cc([N+](=O)[O-])c1 | inactive | 
S=c1[nH][nH]c(=S)s1 | inactive | 
CCC(CC)C(=O)O | inactive | 
COC=O |  | 2.71% [at 6.97 µM]
CCc1cnc(C(=O)O)c(C(=O)O)c1 | inactive | 
CCCC1CCCC(=O)O1 (stereo not given) | inactive | 
N#CCCCC(C#N)CCC#N (stereo not given) | inactive | 
C/C(=C\C(C)CC(C)CC(C)C)C1CC(=O)OC1=O (stereo not given) | inactive | 
C/C(=C(\CCO)SS/C(CCO)=C(\C)N(C=O)Cc1cnc(C)nc1N)N(C=O)Cc1cnc(C)nc1N | inactive | 

Compound | outcome | viability change, negative = cytotoxic
CC(C(=O)O)c1ccc2c(c1)Cc1cccnc1O2 (stereo not given) | inactive | 
C=CC(=O)NC(C)(C)C | inactive | 
CC(C)Cc1nccs1 | inactive | 
Clc1cccc(C(c2ccc3nc[nH]c3c2)n2ccnc2)c1 (stereo not given) | inactive | 
CC(=O)Nc1ccn(C2COC(COC(=O)c3ccccc3)O2)c(=O)n1 (stereo not given) | inactive | 
Nc1ccc(C(=O)Oc2ccccc2)c(O)c1 | inactive | 
c1ccc(CN(Cc2ccccc2)Cc2ccccc2)cc1 | inactive | 
COC(=O)/C=C/C(C)=C\C=C\C(C)=C\C=C\C=C(C)\C=C\C=C(C)\C=C\C(=O)O | inactive | 
C=CC(C)CCC=C(C)C (stereo not given) | inactive | 
O=C(O)c1ccc(O)c(O)c1 | inactive | 
CC[C@H](NC(C)C)[C@H](O)c1ccc(O)c2[nH]c(=O)ccc12 | inactive | 
CC(O)C(C)O (stereo not given) | inactive | 
CC/C=C/CCO | inactive | 
CS(C)=O | inactive | 
O=C(OC1C[C@H]2CC[C@@H](C1)[N+]21CCCC1)C(O)(c1ccccc1)c1ccccc1 (stereo not given in full) | inactive | 
CCOc1ccc2c(c1)C(C)CC(C)(C)N2 (stereo not given) | inactive | 
CCCCOc1ccc(N)cc1 | inactive | 
O=C(C1CCCCC1)N1CC(=O)N2CCCc3ccccc3C2C1 (stereo not given) | inactive | 
CC1(COc2ccc(CC3SC(=O)NC3=O)cc2)CCCCC1 (stereo not given) | inactive | 
CC(Cc1ccccc1)(NC(=O)CN)c1ccccc1 (stereo not given) | inactive | 
